# HCV inhibitor = inhibitors of hepatitis C virus infection | Huh7.5.1 HCVcc-Cre infection, luciferase reporter, 44 h | Potency, µM (titrated, usually from 41.8 µM), hits mostly inhibitors | hit rate 3.4% among 340,000 | AID 651820; active = well fitted inhibition curve with a large enough effect; inconclusive = small, poorly fitted or top-dose-only effect, or another doubt; inactive = no such curve, though single readings can be large or run the other way
#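 HCVcc-Cre virus at an moi near 0.5 was added right after compound to cells cultured 4 h from seeding (1,000 cells/well). Luciferase activity was determined 44 h later, 15 min after substrate addition at RT.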
# HCMV inh = blocks human cytomegalovirus replication; HFF cells, HCMV-luciferase reporter, 72 h; hits give low values; activity change, negative = inhibition, % at 57.5 µM; hit rate 4.5% among 410,000; AID 1259415; in the data active = activity change below about -60%; inconclusive = no clear call, values can overlap the other calls; inactive = above about -39%
#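 After 16 h attachment at 37C, HFF cells received test compound and HCMV-luciferase (1 PFU/cell); reporter luminescence read 72 h later, data normalized against buffer-only and known inhibitor Salinomycin.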
# FMDV antiviral = foot and mouth disease virus antiviral activity; hit rate 1.2% among 410,000; Potency, µM (highest dose often 57.9 µM), actives largely listed as inhibitors; AID 1159524; FMDV antiviral cell-based qHTS; calls by dose curve; tested in HEK293T cells; note: read-out not given here; nearly all actives have a fitted effect of over 45% in size
# LASV entry inh = Lassa virus entry inhibition. hit rate 1.2% among 300,000. Potency, µM (top dose mostly 37.9 µM), actives largely listed as inhibitors. AID 540256. Lassa virus pseudotype entry inhibition, cell reporter; calls by dose curve; tested in HEK293 cells; note: nearly all actives have a fitted effect of over 50% in size
# MARV entry inh = inhibitors of Marburg virus binding or cell entry | Marburg virus pseudotyped entry inhibition, cell reporter | Potency, µM (series often up to 37.8 µM), hits mostly inhibitors | hit rate 1.8% among 300,000; calls by dose curve; tested in HEK293 cells
# Numbers stand for hits; – = inactive; ? = inconclusive; · = no result shown; ! = a repeat was not active. Sampled rows, rich in hits. Any-hit rate of the full collection: about 7.9%.
SMILES,HCV inhibitor,HCMV inh,FMDV antiviral,LASV entry inh,MARV entry inh
Cc1cc(C)cc(NC(=O)C(NS(=O)(=O)c2cccc3nsnc23)c2ccccc2)c1 (configuration not stated),·,–,?,–,?
Cc1ccc(N2C(=O)c3ccccc3C2=O)cc1,–,?,–,–,–
CCn1c(-c2ccccc2F)nc2cc(NC(C)=O)cc(C(=O)N(C)Cc3ccc4nccnc4c3)c21,·,·,–,·,·
O=c1cc(C(F)(F)F)[nH]c2c(C(F)(F)F)cccc12,–,·,?,?,?
Cc1ccc(C)c(NC(=S)N/N=C2/CCCCc3ccccc32)c1,?,-70.9,–,?,?
Nc1ccc2c3c(ccc([N+](=O)[O-])c13)CC2,·,-69.3,–,·,·
COC(=O)c1c(-c2ccc(Cl)cc2)noc1N1CCN(c2cccc(C)c2C)CC1,·,–,?,–,·
CCOc1ccc(NC(=O)CSc2cc(C)c3ccccc3n2)cc1,·,?,–,–,·
Cc1ccc(S(=O)(=O)/C=C/C#N)cc1,·,·,–,2.31µM,?
CN(C)S(=O)(=O)Oc1ccsc1C(=O)Nc1cccc(Cl)c1Cl,?,-68.0,–,?,–
CCC(=O)N1CCN(c2ccccc2NC(=O)c2ccc([N+](=O)[O-])o2)CC1,?,-65,–,–,?
CCOC(=O)C1CCN(C(=O)c2ccccc2)c2scc(-c3ccccc3)c2C1=O (configuration not stated),·,?,31.6µM,·,·
CCCC(=O)Nc1ccc(Cl)c(NC(=O)c2ccc([N+](=O)[O-])cc2Cl)c1,?,–,–,–,?
COc1cc(Cl)c(NC2=CC(=O)C(=O)c3ccccc32)c(OC)c1,16µM,-97,?,·,·
COc1cc2nc(N(C)C)c(CNCCc3c[nH]c4ccccc34)cc2c(OC)c1OC,·,·,–,·,·
C=Cc1ccc(Cn2c(C(=O)O)c(CNCCc3ccccc3)c3ccc(C)cc32)cc1,·,-89.8,–,–,·
CCCCN1C(=O)C(CC(=O)NCCCCc2ccccc2)CC(C(=O)N(C)C)=C1C (configuration not stated),·,–,–,·,·
COc1ccc(-n2nnnc2/C=C\Nc2ccccc2C(=O)c2ccccc2)cc1,7.94µM,–,–,?,–
COc1ccc(Br)cc1/C=C/C(=O)c1ccc(NC(C)=O)cc1,?,-97.6,10µM,3.98µM,?
CC1(C(=O)NCc2cccnc2)CCN1C(=O)Cc1cccs1 (configuration not stated),·,–,–,·,·
CCN(CC)S(=O)(=O)c1ccc(OC)c(NC(=O)c2ccc(N3CCCC3=O)cc2)c1,–,–,–,·,·
COc1ccc(C2=NS(=O)(=O)N(C)C(C(=O)Nc3ccc(C(C)=O)cc3)=C2)cc1OC,11µM,?,?,?,?
CCC(=O)Nc1cc2nn(-c3ccc(OC)cc3)nc2cc1C,–,–,·,–,?
O=C(Nc1ccc(F)cc1)Nc1ccc2snnc2c1,·,-75,–,–,?
CCCCNC(=O)C1(C)CCC(=O)N1CCOC (configuration not stated),·,–,–,·,·
SMILES,HCV inhibitor,HCMV inh,FMDV antiviral,LASV entry inh,MARV entry inh
N#CC(C(=O)OC1CCCCC1)c1nc2ccccc2nc1N1CCOCC1 (configuration not stated),–,-77.6,–,–,–
CCOC(=O)C(=Cc1cn(C)c2ccc(S(=O)(=O)N(C)C)cc12)C(=O)OCC,–,–,31.6µM,–,–
Cc1ccc(C)n1C1C(=O)N(Cc2ccc(C(F)(F)F)cc2)c2ccc(OC(F)(F)F)cc21 (configuration not stated),·,–,·,·,·
CC(=O)Nc1ccc(OS(=O)(=O)c2cc(Cl)ccc2C)cc1,–,?,–,·,·
N[C@@H](Cc1ccc(O)c(O)c1)C(=O)O,?,?,–,?,15.8µM!
CC1C=Cc2ccccc2N1C(=O)c1ccccc1 (configuration not stated),–,–,·,–,–
C#Cc1ccc(NC(=O)C2(C)CCN2C(=O)Cc2ccc(C(C)(C)C)cc2)cc1 (configuration not stated),·,-83,?,·,·
CCNC(=O)CC1S/C(=N/N=C(\C)c2ccccc2)NC1=O (configuration not stated),–,–,–,·,·
COc1ccc(-c2nc(CNC(=O)NC3CCCCC3)c(C)o2)c(OC)c1,·,–,–,–,·
CC(=O)c1cc(C#N)c(N2CCOCC2)nc1C,–,–,–,–,–
C#CCNC(=O)[C@H]1C=C(OC)C(=O)C[C@H](c2ccccc2)[C@H]1C,·,·,·,·,–
C#CCN(Cc1nc(N2CCOCC2)c2ccc(Cl)cc2n1)Cc1ccco1,·,·,–,·,·
CC(=Cc1ccccc1)C(=O)c1ccccc1,·,–,–,·,·

# Source: PubChem
